# Measurements reported in PubChem BioAssay.
# Tested on: Chordin-like protein 2 (CHRDL2)
# Assay: compounds binding chordin-like 2 – biochemical, small-molecule microarray, 635 nm fluorescence, primary screen (AID 1126);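 note: printed compound slides probed with Chrdl2 protein at 4 µg/mL for 1 h at 4 C; score merges 667 nm emission intensity with signal to noise over three replicate slides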
# Settings: fluorescence 635 nm, higher = more signal
row,SMILES,composite z-score
1,COC(=O)[C@@]1(Cc2ccc(OC)cc2)[C@H]2c3cc(C(=O)N4CCCC4)n(Cc4ccsc4Br)c3C[C@H]2CN1C(=O)c1ccccc1,-0.91
2,CCOC(=O)C[C@H]1[C@H](OC(=O)Cc2ccc3c(c2)OCO3)[C@@H](NC(=O)c2ccc(-c3ccccc3)cc2)c2cc(OCCCO)ccc2N1C(=O)c1ccc2ccccc2n1,0.415
3,COC(=O)[C@@]1(Cc2ccc(F)cc2)[C@H]2c3cc(C(=O)N(C)C)n(CC4CC4)c3C[C@H]2CN1C(=O)c1ccccc1,-0.542
4,CCCCC(=C=CC[C@@H](O)c1ccccc1OCCO)CCO,-0.638
5,COc1ccc([Si](C)(C)[C@@H]2[C@@H](CCO)O[C@]3(C(=O)N(Cc4ccc(N5C(=O)COc6ccccc65)cc4)c4ccccc43)[C@H]2C)cc1,0.106
6,CC1CC/C=C\[C@H]2OC34C=CCN(Cn5nnc6ccccc65)C(=O)[C@H]3N(C(CO)C(C)C)C(=O)[C@@H]4C2C(=O)O1 (stereo partly specified),-0.89
7,CCCCN1CC=CC23O[C@@H]4/C=C\CCC(C)OC(=O)C4[C@H]2C(=O)N(CCCCCO)[C@@H]3C1=O (stereo partly specified),-1.4
8,O=C1C[C@]2(c3ccc([N+](=O)[O-])cc3)C(=O)N(CCN3CCOCC3)c3cc(CO)ccc3[C@H]2N1C1CCCCC1,-0.337
9,O=C(O)[C@@]1(CCS(=O)(=O)c2ccccc2)COC(c2ccc(OCCCO)cc2)=N1,-0.724
10,COc1ccc(C(O)C2C=CC3C(=O)N(c4ccccc4)C(=O)C3N2Nc2ccc(C(C)C)cc2)cc1OCc1ccccc1 (stereo unspecified),-0.443
11,CC(C)C(=C=CC[C@@H](O)c1ccccc1OCCO)CCO,0.0551
12,CN(C)C(=O)[C@]1(Cc2ccccc2CN=[N+]=[N-])N=C(c2ccc(OCCCO)cc2)O[C@@H]1c1ccccc1CN=[N+]=[N-],-0.223
13,COc1ccc(C(=O)Nc2cccc(CN3C(=O)[C@]4(O[C@H](CCO)[C@@H]([Si](C)(C)c5ccc(OC)cc5)[C@@H]4C)c4ccccc43)c2)cc1,0.379
14,CCCCCC1=C2CNC(CCC)(C(=O)OC)C=C2C(C)C1=O (stereo unspecified),-0.723
15,CCOC(=O)C[C@H]1[C@H](OC(=O)c2cc3ccccc3oc2=O)[C@@H](NC(=O)Cc2ccc(OC)cc2)c2cc(OCCCO)ccc2N1C(=O)c1ccccc1,0.328
16,COc1ccc([C@H]2C[C@H]3C(Br)=C[C@@H]2C(=O)[C@]32CO2)cc1,0.736
17,CCOC(=O)C1=CCC(c2ccccc2)N(S(=O)(=O)CC[Si](C)(C)C)C1 (stereo unspecified),0.165
18,O=C1NCC(=O)N2[C@@H]1C[C@@H](C(=O)O)[C@H]2c1cccc(OCCO)c1,1.6

row,SMILES,composite z-score
1,COCCOC(=O)N1C(=O)[C@@]2(c3cc(C#CC4=CCCCC4)ccc31)[C@H](C(=O)N1CCc3cc(OC)c(OC)cc3C1)[C@H]1C(=O)O[C@H](c3ccccc3)[C@H](c3ccccc3)N1[C@@H]2c1ccc(OCCO)cc1,0.69
2,O=C(NCC(F)(F)F)[C@@H]1c2ccccc2C(=O)N(C2CCCCC2)[C@H]1c1ccc(CO)cc1,-0.615
3,CC(C)OC(=O)C=C1C[C@@H](c2ccccc2C(F)(F)F)O[C@@H](c2ccccc2C(F)(F)F)O1,0.0577
4,COc1ccc([Si](C)(C)[C@H]2[C@H](CC(=O)N3Cc4ccccc4C[C@H]3CO)O[C@@]3(C(=O)N(Cc4ccc(N5CCC5=O)cc4)c4ccccc43)[C@@H]2C)cc1,1.4
5,C=CCC(OC(C)=O)[C@@H]1[C@@H](N(Cc2cccc3ccccc23)C(=O)c2ccc(-c3ccccc3)cc2)c2cc(OCCCO)ccc2N1C(=O)Cc1ccc(OC)cc1 (stereo partly specified),-0.147
6,COc1ccc(CCNC(=O)[C@@H]2c3ccccc3C(=O)N(C3Cc4ccccc4C3)[C@H]2c2ccc(CO)cc2)cc1,-0.551
7,C=CCNC(=O)[C@H]1[C@@H]2C(=O)O[C@@H](c3ccccc3)[C@@H](c3ccccc3)N2[C@@H](c2ccc(O)cc2)[C@]12C(=O)N(C(=O)OCCOC)c1ccc(C#CCNC(N)=O)cc12,0.64
8,C=CCC(OC(C)=O)[C@@H]1[C@@H](N(Cc2ccc(-c3cccc(C(F)(F)F)c3)o2)C(=O)Cc2ccc(F)cc2)c2cc(OCCCO)ccc2N1C(=O)Cc1ccc(OC)cc1 (stereo partly specified),0.149
9,Cc1ccc(S[C@]2(C(=O)NCC(F)(F)F)CC(=O)N(C(C)C)[C@@H]2c2ccc(CO)cc2I)cc1,-0.445
10,O=C1NC(=O)C2C1C=CC(C(O)c1ccccc1)N2Nc1ccc(Cl)cc1Cl (stereo unspecified),-0.238
11,COc1ccc([Si](C)(C)[C@H]2[C@H](CCO)O[C@@]3(C(=O)N(C)c4c(Br)cc(C)cc43)[C@@H]2C)cc1,0.344
12,CN1C(=O)C2C=CC(C(O)c3ccc(-c4ccccc4)s3)N(N(c3ccccc3)c3ccccc3)C2C1=O (stereo unspecified),0.414
13,COc1ccc(CCNC(=O)[C@@]2(Sc3ccc(C)cc3)CC(=O)N(C3CCCCC3)[C@@H]2c2ccc(CO)cc2I)cc1,0.119
14,C=CCNC(=O)[C@H]1[C@@H]2C(=O)O[C@@H](c3ccccc3)[C@@H](c3ccccc3)N2[C@@H](c2ccccc2OCCO)[C@]12C(=O)Nc1ccc(C#CC3=CCCCC3)cc12,0.495
15,C[N+](C)(C)CCCC[C@@H]1NC(=O)[C@@H]2C[C@H](C(=O)NCCCCCN)[C@H](c3cccc(OCCO)c3)N2C1=O,-0.633
16,C=C/C=C/[C@H]1C(=C)CN([C@@H](Cc2ccccc2)C(=O)OC)[C@@H]1[C@H](O)Cc1ccccc1,-0.0454
17,CN1C(=O)C2C=CC(C(O)c3ccc(I)cc3)N(N3CCCCC3)C2C1=O (stereo unspecified),-0.119
18,O=C1[C@H]2C=C(Br)[C@H](C[C@@H]2c2ccccc2)[C@@]12CO2,0.945
